Measurements published in PubChem BioAssay AID651699 (Sanford-Burnham Center for Chemical Genomics, 2012).
The campaign covered roughly 360,000 compounds. About 2,100 (0.58%) were called active. No stated cut-off is given here; in the data, active means inhibition above about 36%; inactive means the rest. This excerpt belongs to a sample that is enriched for actives.

These molecules were tested against NEDD8-conjugating enzyme Ubc12 (Homo sapiens) + NEDD8-activating enzyme E1 regulatory subunit (Homo sapiens) (UniProt P61081+Q13564) (assay: inhibitors of cullin neddylation, primary screen, biochemical, TR-FRET, uHTS, NAE and Ubc12 (AID 651699)). Conditions: at 25 µM, active compounds read high.
NEDD8-conjugating enzyme Ubc12 (Homo sapiens) + NEDD8-activating enzyme E1 regulatory subunit (Homo sapiens), sequence (P61081 whole entry, looked up): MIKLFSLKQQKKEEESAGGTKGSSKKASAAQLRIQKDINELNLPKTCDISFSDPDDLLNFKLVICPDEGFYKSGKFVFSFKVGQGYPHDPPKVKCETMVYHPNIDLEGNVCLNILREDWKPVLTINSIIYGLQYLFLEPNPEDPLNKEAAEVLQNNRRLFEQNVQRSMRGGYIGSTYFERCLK
NEDD8-conjugating enzyme Ubc12 (Homo sapiens) + NEDD8-activating enzyme E1 regulatory subunit (Homo sapiens), sequence (Q13564 whole entry, looked up): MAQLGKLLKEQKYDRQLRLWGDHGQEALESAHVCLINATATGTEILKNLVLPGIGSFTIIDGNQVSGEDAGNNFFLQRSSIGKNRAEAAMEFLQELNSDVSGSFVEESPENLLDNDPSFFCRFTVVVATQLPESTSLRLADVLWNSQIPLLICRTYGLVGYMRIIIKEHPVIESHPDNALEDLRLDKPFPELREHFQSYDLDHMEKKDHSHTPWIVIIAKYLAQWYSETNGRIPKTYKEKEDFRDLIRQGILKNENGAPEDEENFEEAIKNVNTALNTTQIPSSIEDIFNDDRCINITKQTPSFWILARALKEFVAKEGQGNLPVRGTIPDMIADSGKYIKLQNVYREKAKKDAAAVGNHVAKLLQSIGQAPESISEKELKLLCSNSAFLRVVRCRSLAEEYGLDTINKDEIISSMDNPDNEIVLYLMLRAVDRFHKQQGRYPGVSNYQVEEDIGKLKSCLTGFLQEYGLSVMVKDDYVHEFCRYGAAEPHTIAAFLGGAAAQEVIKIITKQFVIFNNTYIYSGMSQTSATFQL

inhibition, inactive:
O=C(NCc1nnnn1-c1ccc(Cl)cc1)c1ccc2c(c1)OCO2 -5.24%, COC(=O)Cn1c(=NC(=O)CSCC(=O)Nc2cc(C)on2)sc2ccccc21 6.58%, COCCNC(=S)N1CCN(C)CC1 2.77%, O=C(CNC(=O)c1cccnc1)N/N=C/c1cc(Br)c(O)c(Br)c1 5.12%, CCOc1ccc(/C=N/NC(=O)C(C)Sc2ccccn2)cc1OCC (centres undefined) -5.74%, CCCCCCC(=O)Nc1nc(C)c(-c2csc(Nc3cccc(OC)c3)n2)s1 -13.8%, Cc1ccc(C2CC(c3cccc(NS(C)(=O)=O)c3)=NN2S(C)(=O)=O)cc1 (centres undefined) 7.24%, CSCCC(NC(=O)c1ccc(Cl)cc1Cl)C(=O)NNC(=O)c1csc(N2CCOCC2)n1 (centres undefined) 31%, O=C(NCc1cccc(C(F)(F)F)c1)c1ccc2sc(COCCO)nc2c1 3.36%, CCOC(=O)C1=C(O)/C(=C/c2cc(C)n(-c3ccccc3)c2C)N=C1C 16.8%, CSc1nc2nc3c(c(=O)n2[nH]1)CCC3 -7.01%, CCOc1cc(/C=N/NC(=O)c2cccc(S(=O)(=O)N3CCOCC3)c2)ccc1OCC(=O)N(C)C 6.83%, CC(C)NC(=S)Nc1cccc2cnccc12 0.89%, CC(C(=O)NC1CCCC1)N1CCN(S(=O)(=O)c2ccccc2Cl)CC1 (centres undefined) -0.01%, CCN(CC)C(=O)C1=C(C)N(Cc2ccc(C(C)(C)C)cc2)C(=O)C(CC(=O)NCc2cccc3ccccc23)C1 (centres undefined) -9.92%, COc1ccc(C2OC(=O)CC2C(=O)NC(C)C)cc1 (centres undefined) 4.68%, CN(C)c1ccc2c(=O)[nH][nH]c(=O)c2c1 33.3%, COc1ccc(CNC(=O)CN(c2ccc(OC)c(Cl)c2)S(=O)(=O)c2ccc(C)cc2)cc1 8.36%, O=C(N/N=C/c1ccoc1)c1ccc(Cl)cc1Cl 1.29%, Cc1ccc(N/N=C2\COC(C)(C)CC2=O)cc1 0.52%, Cc1nc2ccc(S(=O)(=O)NCC(=O)O)cc2s1 7.99%, CCCCCN(C(=O)NC(=O)Nc1ccccc1C)S(C)(=O)=O -3.04%, O=C(NCCc1ccc(F)cc1)c1n[nH]c2ccccc12 9.02%, C[N+](C)(C)CCNC(=O)c1cc[n+](Cc2ccccc2)c(/C=N/O)c1 -22.5%, Cc1cc(C)c2[nH]c(=O)c(CN(Cc3ccccc3)C(=S)NCCCN(C)C)cc2c1 2.15%, CN(CC(=O)Nc1cccc(F)c1)C(=O)C1CC(=O)N(CCc2ccccc2)C1 (centres undefined) -1.18%, O=C1c2ccccc2C(c2nc3ccccc3[nH]2)N1c1ccccc1 (centres undefined) 4.84%, CC(Oc1ccccc1[N+](=O)[O-])C(=O)N/N=C/c1ccoc1 (centres undefined) -9.94%, CC(Sc1ncnc2c1cnn2-c1ccccc1)C(=O)Nc1ccc(N2CCOCC2)cc1 (centres undefined) 3.26%, Cc1cc(C(=O)OCC(=O)Nc2nnc(C(C)C)s2)c2ccccc2n1 -11.2%, COc1ccccc1/C=C/C(=O)NC(=S)N1CCOCC1 -10.5%, CN(Cc1ccccc1)C(=O)CCC1CCN(C(=O)c2ccco2)CC1 6.05%, CC(=O)Cc1nsc(NC(=O)c2ccc(Cl)cc2Cl)n1 12.4%, CCCN(c1ccc(C(C)C)cc1)S(=O)(=O)c1c(C)[nH]c(=O)[nH]c1=O -4.15%, CCC(C)(C)n1nnnc1C(c1cccs1)N1CCN(c2nc3ccccc3s2)CC1 (centres undefined) 5%, Cc1ccc(O)c(NC(=S)NC(=O)COc2ccc(Br)cc2)c1 12.7%, COc1ccc(Br)cc1/C=N/Nc1ccc(S(=O)(=O)Nc2ccccc2C(=O)O)cc1[N+](=O)[O-] -8.62%, Cn1c(N2CCOCC2)c(C=O)c2ccccc21 13.5%, COc1ccc(CNC(=O)[C@@H]2CC=C[C@@H]3CCN(C4CC4)C(=O)[C@@H]32)cc1 4.74%, O=C(CN1CCN(C2CCS(=O)(=O)C2)CC1)N1N=C(c2ccc(Cl)cc2)CC1c1ccco1 (centres undefined) 3.58%, CN(C(=O)COC(=O)c1cc(-c2ccco2)nc2ccccc12)C1CCS(=O)(=O)C1 (centres undefined) -19.8%, O=C(c1cc2ccccc2s1)N1CCN(c2ccccn2)CC1 -7.27%, CCN(CC(=O)Nc1c(F)cccc1F)C(=O)c1cnc(C)cn1 -6.81%, CCN(CCNC(=O)C1=C(C)C(=O)OC12CCC(C)CC2)c1ccccc1 (centres undefined) 0.38%, C=CCCC(=O)Nc1nc(C)c(-c2csc(Nc3ccc(Cl)cc3)n2)s1 -8.67%, CCO[C@H]1OC(C(=O)NCc2ccccc2)=C[C@@H](c2coc3ccccc3c2=O)[C@@H]1CCCO -9.63%, CCC(CC)C(=O)N1CC(=O)Nc2ccc(Br)cc2C1c1ccccc1 (centres undefined) -1.94%, N#Cc1cccc(OC(=O)c2ccc3c(=O)n4c(nc3c2)CCC4)c1 -4.93%, CC1Cc2ccccc2N1CC(=O)Nc1ccc2c(c1)OC(F)(F)O2 (centres undefined) -5.99%, CCN1CCCC1CNC(=O)Cn1cnc2ccc(S(=O)(=O)N3CCC(C)CC3)cc2c1=O (centres undefined) -2.38%, CC(=O)NS(=O)(=O)c1ccc(N/C(N)=N/c2nc(C)cc(C)n2)cc1 -11.7%, CC(C)(C)c1cc2cccnc2n1Cc1ccccc1 24.2%, CN(CC(=O)Nc1cccc2c1CCCC2)S(=O)(=O)c1ccc(Cl)cc1 7.5%, COc1ccc(C2CC(c3cccs3)=NN2C(=O)COC(=O)c2cc3ccccc3cc2O)cc1OC (centres undefined) 0.97%, O=C(Nc1cc(-c2nn(CC(=O)N3CCCCC3)c(=O)c3ccccc23)ccc1N1CCOCC1)c1ccc(Cl)cc1 20.1%, CCC(C)c1ccc(NC(=O)COC(=O)C2CCCC2)cc1 (centres undefined) -5.48%, Cc1cnc(CN(C)C(=O)C2CCC(=O)N(CCc3cccc(F)c3)C2)[nH]1 (centres undefined) -3.06%, O=C(NNc1c2ccccc2nc2ccccc12)c1cc2ccccc2cc1O -10.9%, CCOC(=O)c1cnn(Cc2ccccc2Cl)c1N 4.25%, CN(C)c1nc(N)nc(CSc2nnnn2-c2cccc3ccccc23)n1 -6.09%, CC1=C(C(=O)OCC2CCCCC2)C(c2ccc(F)cc2)NC(=O)N1 (centres undefined) 10.3%, COCOCCn1cc(CN2CCS(=O)(=O)N(Cc3ccc(-c4ccc(OC)cc4)cc3)C(CC(C)C)C2=O)nn1 (centres undefined) -8.33%, CC(Sc1nc2c([nH]c3ccccc32)c(=O)n1C)c1ccccc1 (centres undefined) -4.19%, C=CCn1c(COc2ccccc2C)nnc1SCC(=O)O -1.87%, CC(=O)/C(=N\Nc1ccc(Cl)cc1Cl)Sc1cccc2cccnc12 -3.61%

inhibition, active:
CCN1CCCC1CNc1ncnc2c1[nH]c1ccc(F)cc12 (centres undefined) 37%, CCOCCCNC(=O)C(NC(=O)c1ccccc1O)c1ccccc1 (centres undefined) 46.5%, CC(=O)Oc1c(C(=O)c2nnc(C)o2)c(=O)n(Cc2ccccc2)c2ccccc12 40%, COc1cc(/C(=C/c2ccccc2)c2ccccc2)c2c(c1)oc1ccccc12 49.4%, COc1cc2cc(C(=O)N/N=C/c3cccc(OC)c3OC)[nH]c2cc1OC 40.2%, COc1ccc(N(CC(=O)N/N=C/c2cccc3c2OCCO3)S(=O)(=O)c2ccc(NC(C)=O)cc2)cc1 38.9%, COC(=O)c1ccc2nc(-c3ccc(OC)c(OC)c3)c(Cc3ccccc3)n2c1 41.4%, COc1ccc2oc(C(=O)NCC(Cc3ccccc3)N(C)C)c(C)c2c1 (centres undefined) 43.3%, COc1ccc(Br)cc1/C=N/Nc1ccc(Cl)c(C(=O)O)c1 45.1%, CCOC(=O)c1cc(C(C)C)sc1NC(=O)COC(=O)c1nccnc1N 45.2%, Cc1ccc2cc(C#N)c(NCCNC(=S)NCCCN3CCOCC3)nc2c1 50.7%, COC(=O)C1=CN(C)C=C(C(=O)OC)C1c1ccc(Cl)cc1Cl 42.5%, CCN(CC)c1ccc(/C=N/Nc2nc(C)cc(=O)[nH]2)cc1 42%, CS(=O)(=O)c1ccc2nc(NC(=O)c3ccc(Cl)nc3)sc2c1 65.7%, Cc1ccc(NC(=O)CN(C)C(=O)COC(=O)c2nccnc2N)cc1 57.4%, C1=C(N2CCOCC2)/C(=C/c2nc3ccccc3[nH]2)CC1 43%, O=C(c1cc(-c2ccco2)nc2ccccc12)N(Cc1nnc(-c2ccc(Cl)cc2)o1)C1CC1 38.9%, O=C(COc1ccccc1Cl)N1N=C(c2cccs2)CC1c1ccco1 (centres undefined) 39.1%, Cc1ncc(CO)c(/C=N/NC(=O)c2cccc(S(=O)(=O)N3CCCC3)c2)c1O 47.2%
